Values without a mark were called inactive. For part of these data: Measured potencies and affinities stand elsewhere. The source made the active and inactive calls. Unless noted, how the calls were made is not given here.

Assay [1] is described as follows: antimalarial activity against Dd2 strain (AID 2302;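 active means growth inhibition above 50% at the single 2 µM test dose, taken to imply half-maximal potency below 2 µM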;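 further: 0% = DMSO untreated growth and 100% = chloroquine plus artemisinin killed control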). The conditions noted are these: P. falciparum Dd2 in RBCs, LDH growth readout, 72 h; at 2 µM; hits give high values.
Assay [2] is described as follows: human hepatoma cell viability loss – ATP luminescence, cytotoxicity control for P. falciparum antimalarial project, primary screen (AID 2303;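 active means inhibition above 50%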;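 further: 0% = DMSO wells and 100% = digitonin-killed cells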). The conditions noted are these: HepG2 viability, 24-48 h, at 10 µM, hits give high values.
For assay [3], the target named is L-lactate dehydrogenase (Plasmodium falciparum (isolate CDC / Honduras)) (UniProt Q27743). Briefly: PfLDH activity inhibition – cell lysate, 3D7 strain, counter-screen for P. falciparum growth inhibition project (AID 2304).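 Further: 0% = vehicle and 100% = reference inhibitor.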 The settings on record: P. falciparum 3D7 crude extract, LDH APAD/NBT absorbance; at 2 µM; hits give high values.
L-lactate dehydrogenase (Plasmodium falciparum (isolate CDC / Honduras)), sequence (Q27743 whole entry, looked up): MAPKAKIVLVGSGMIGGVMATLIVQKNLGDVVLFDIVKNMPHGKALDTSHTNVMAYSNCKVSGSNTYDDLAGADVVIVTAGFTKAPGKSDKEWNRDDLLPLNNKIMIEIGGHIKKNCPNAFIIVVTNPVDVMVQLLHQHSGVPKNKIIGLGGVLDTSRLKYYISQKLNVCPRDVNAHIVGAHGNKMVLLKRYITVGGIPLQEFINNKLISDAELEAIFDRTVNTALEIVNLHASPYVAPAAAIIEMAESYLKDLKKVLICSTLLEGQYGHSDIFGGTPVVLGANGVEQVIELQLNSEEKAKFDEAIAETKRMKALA
Assay [4] can be described thus: inhibition of 3D7 malaria parasite growth – strain 3D7 (AID 2306).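 Further: 0% = DMSO wells and 100% = chloroquine plus artemisinin control wells.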 The settings on record: P. falciparum 3D7 erythrocytic growth, LDH absorbance, 72 h; at 2 µM; hits give high values.
For assay [5], the target named is Calcium-dependent protein kinase 1 (Plasmodium falciparum (isolate 3D7)) (UniProt P62344). Put plainly: PfCDPK1 kinase inhibitors, biochemical, TCAMS library (AID 1159585; cut-off not given, nearly all actives have IC50 up to about 0.98 µM;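 further: inhibitors leave more ATP so luminescence rises with inhibition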). The settings on record: recombinant PfCDPK1, Kinase-Glo ATP depletion luminescence. (Kinase-Glo reads ATP consumption through a luciferase reaction.)
Calcium-dependent protein kinase 1 (Plasmodium falciparum (isolate 3D7)), sequence (P62344 whole entry, looked up): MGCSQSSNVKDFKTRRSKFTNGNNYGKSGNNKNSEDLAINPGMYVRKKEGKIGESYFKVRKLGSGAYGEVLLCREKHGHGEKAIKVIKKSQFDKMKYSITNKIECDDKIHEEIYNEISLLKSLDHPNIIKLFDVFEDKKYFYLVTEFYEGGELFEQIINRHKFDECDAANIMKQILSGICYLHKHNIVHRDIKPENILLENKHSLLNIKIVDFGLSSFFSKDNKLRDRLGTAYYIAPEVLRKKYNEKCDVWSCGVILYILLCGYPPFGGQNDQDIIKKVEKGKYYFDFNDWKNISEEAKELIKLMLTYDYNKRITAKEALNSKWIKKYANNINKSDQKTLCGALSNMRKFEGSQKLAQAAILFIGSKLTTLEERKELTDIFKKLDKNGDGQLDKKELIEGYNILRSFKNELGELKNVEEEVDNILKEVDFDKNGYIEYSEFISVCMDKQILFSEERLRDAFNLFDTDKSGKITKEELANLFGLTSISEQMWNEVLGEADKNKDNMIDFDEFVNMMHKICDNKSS
The target of assay [6] is Plasmodium falciparum protein kinase 6 (PK6, PF3D7_1337100) (UniProt Q8IDW1). Briefly: PfPK6 kinase inhibitors, biochemical, TCAMS library (AID 1159586). The conditions noted are these: recombinant PfPK6, Kinase-Glo ATP depletion luminescence.
Plasmodium falciparum protein kinase 6 (PK6, PF3D7_1337100), sequence (Q8IDW1 1-305): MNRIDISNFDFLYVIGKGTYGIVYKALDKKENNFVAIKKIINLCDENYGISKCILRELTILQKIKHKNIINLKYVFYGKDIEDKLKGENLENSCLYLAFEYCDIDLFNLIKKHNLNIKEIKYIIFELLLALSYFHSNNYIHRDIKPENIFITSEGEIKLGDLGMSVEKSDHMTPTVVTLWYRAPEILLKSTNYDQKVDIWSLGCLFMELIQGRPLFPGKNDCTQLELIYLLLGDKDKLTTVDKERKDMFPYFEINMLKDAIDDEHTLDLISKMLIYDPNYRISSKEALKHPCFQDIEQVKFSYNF
Assay [7] has as its target Protein kinase 7 (PK7), Plasmodium falciparum 3D7 (PF3D7_0213400) (UniProt Q7YTF7). Briefly: inhibition of Plasmodium PK7 catalytic activity – biochemical, TCAMS antimalarial set, Kinase-Glo luminescence (AID 1159587). The conditions noted are these: recombinant PfPK7, Kinase-Glo ATP depletion luminescence.
Assay [8] has as its target Calcium-dependent protein kinase 4 (Plasmodium falciparum (isolate 3D7)) (UniProt Q8IBS5). Put plainly: PfCDPK4 kinase inhibitors, biochemical, TCAMS library (AID 1159588; cut-off not given, nearly all actives have IC50 up to about 0.91 µM). The conditions noted are these: recombinant PfCDPK4, Kinase-Glo ATP depletion luminescence.

Calcium-dependent protein kinase 4 (Plasmodium falciparum (isolate 3D7)), sequence (Q8IBS5 whole entry, looked up): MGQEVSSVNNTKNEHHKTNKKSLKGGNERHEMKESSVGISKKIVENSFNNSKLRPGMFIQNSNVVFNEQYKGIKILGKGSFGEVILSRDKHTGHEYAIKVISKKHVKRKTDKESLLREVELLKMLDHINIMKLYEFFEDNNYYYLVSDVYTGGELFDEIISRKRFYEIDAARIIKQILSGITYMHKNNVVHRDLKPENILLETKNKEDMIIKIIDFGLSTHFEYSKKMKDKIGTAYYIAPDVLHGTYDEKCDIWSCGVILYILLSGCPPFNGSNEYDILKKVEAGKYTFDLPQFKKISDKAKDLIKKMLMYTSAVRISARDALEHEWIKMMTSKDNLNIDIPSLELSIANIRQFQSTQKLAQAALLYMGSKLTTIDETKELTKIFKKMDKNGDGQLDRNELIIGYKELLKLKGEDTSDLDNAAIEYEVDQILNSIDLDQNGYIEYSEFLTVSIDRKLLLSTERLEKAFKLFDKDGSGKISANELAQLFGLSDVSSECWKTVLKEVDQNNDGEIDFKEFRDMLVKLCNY
Protein kinase 7 (PK7), Plasmodium falciparum 3D7 (PF3D7_0213400), sequence (Q7YTF7 1-343): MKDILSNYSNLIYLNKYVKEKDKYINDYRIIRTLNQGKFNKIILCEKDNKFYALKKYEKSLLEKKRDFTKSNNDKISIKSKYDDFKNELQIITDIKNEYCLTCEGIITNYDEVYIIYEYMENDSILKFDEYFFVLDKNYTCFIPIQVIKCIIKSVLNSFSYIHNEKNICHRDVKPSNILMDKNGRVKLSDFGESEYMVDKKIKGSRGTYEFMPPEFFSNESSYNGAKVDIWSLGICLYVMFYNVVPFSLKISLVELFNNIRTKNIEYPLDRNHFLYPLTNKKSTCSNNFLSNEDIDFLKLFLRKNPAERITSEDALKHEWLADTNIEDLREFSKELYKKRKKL

The term inhibition denotes the drop in the measured response relative to a control, in per cent. `O=C(c1ccccc1F)N(Cc1ccc(Cl)cc1)c1ccccn1`: the growth inhibition was 58% (active) in assay [1] and 84% (active) in assay [4]. The inhibition in assay [2] is -3%; in assay [3], 1%. Moreover, the result in assay [5], in assay [6], in assay [7] and in assay [8] was inactive.
Regarding `O=C(/C=C/c1ccc(Cl)c(Cl)c1)N1CCN(C(=O)Nc2ccc(F)c(Cl)c2)CC1`, the figures for the growth inhibition in assay [1] and in assay [4] were 87% (active) and 97% (active), respectively. Also, the inhibition in assay [2] is 19%; in assay [3] it was -6%. Further, the result in assay [5], in assay [6], in assay [7] and in assay [8] was inactive.
Regarding `O=C(Nc1ccc([N+](=O)[O-])cc1)c1nn(-c2ccccc2)cc1N=Cc1cccc(O)c1`, the growth inhibition was 37% in assay [1] and 98% (active) in assay [4]. In addition, the inhibition was 10% in assay [2] and -5% in assay [3]. Further, the result in assay [5], in assay [6], in assay [7] and in assay [8] was inactive.
As to `COc1ccc2nccc([C@@H](O)CN3CCC(NCc4ccc5c(n4)NCCC5)CC3)c2c1`, the growth inhibition is 39% in assay [1] and 101% (active) in assay [4]. The inhibition in assay [2] is 21%; in assay [3], -3%. Also, the result in assay [5], in assay [6], in assay [7] and in assay [8] was inactive.
On to `CC1(C)CCCN(Cc2c(O)ccc3c(=O)c(-c4nc5ccccc5s4)c(N)oc23)C1`, for which the figures for the growth inhibition in assay [1] and in assay [4] were 100% (active) and 101% (active), respectively. Also, the inhibition in assay [2] is 20%; in assay [3], -1%. Moreover, the outcome in assay [5], in assay [6], in assay [7] and in assay [8] was inactive.
As for `COc1ccc2nc(N3CCN(C(=O)OC(C)(C)C)CC3)nc(NCCCc3ccccc3)c2c1`, the results for the growth inhibition in assay [1] and in assay [4] were 95% (active) and 102% (active), respectively. The values for the inhibition in assay [2] and in assay [3] were 9% and -2%, respectively. Moreover, the outcome in assay [5], in assay [6], in assay [7] and in assay [8] was inactive.
With `NC1CCN(CCc2ccc(NS(=O)(=O)c3cccc4ccccc34)cc2)CC1`, the growth inhibition is 4% in assay [1] and 94% (active) in assay [4]. The results for the inhibition in assay [2] and in assay [3] were 21% and 4%, respectively. Further, the result in assay [5], in assay [6], in assay [7] and in assay [8] was inactive.
With `N#Cc1ccc(NC(=O)NC2CCN(CCCCCNC(=O)/C=C/c3ccc(Cl)c(Cl)c3)CC2)cc1`, the results for the growth inhibition in assay [1] and in assay [4] were 4% and 98% (active), respectively. Besides, the inhibition in assay [2] is 15%; in assay [3], 0%. Also, the outcome in assay [5], in assay [6], in assay [7] and in assay [8] was inactive.
On to `NC1CCCN(Cc2cccc(-c3ccc(-c4nc5ccccc5[nH]4)cc3)c2)C1` (centres undefined), for which the growth inhibition in assay [1] was 73% (active); in assay [4], 101% (active). Further, the inhibition was 25% in assay [2] and -6% in assay [3]. Further, the result in assay [5], in assay [6], in assay [7] and in assay [8] was inactive.
On to `CC(=O)Nc1cccc(C(=O)Nc2cccc(-c3ccc(-c4nc5c(C)cccc5[nH]4)cc3)c2)c1`, for which the growth inhibition is 12% in assay [1] and 95% (active) in assay [4]. In addition, the inhibition in assay [2] is 29%; in assay [3], -1%. Besides, the outcome in assay [5], in assay [6], in assay [7] and in assay [8] was inactive.
For the molecule `COc1ccc2nccc([C@@H](O)CN3CCC(NC(=O)c4ccc(Cl)c(Cl)c4)CC3)c2c1`, the growth inhibition in assay [1] was 57% (active); in assay [4] it was 96% (active). Moreover, the inhibition in assay [2] was 21%; in assay [3] it was -5%. The outcome in assay [5], in assay [6], in assay [7] and in assay [8] was inactive.
As to `Cc1cccc(CNc2nc(C)cc(NCCC(=O)NCc3cccc(F)c3)n2)c1`, the growth inhibition in assay [1] was 13%; in assay [4], 84% (active). In addition, the inhibition in assay [2] was 23%; in assay [3] it was -1%. For the same molecule, the outcome in assay [5], in assay [6], in assay [7] and in assay [8] was inactive.
`CC(C)NCC(O)Cn1c2ccc(Br)cc2c2cc(Br)ccc21` (centres undefined): the growth inhibition in assay [1] was 100% (active); in assay [4], 99% (active). For the same molecule, the results for the inhibition in assay [2] and in assay [3] were 100% (active) and -1%, respectively. Also, the outcome in assay [5], in assay [6], in assay [7] and in assay [8] was inactive.
With `Cn1cnc(CCNC(=O)c2ccc(-c3cccc(-c4nc5ccc(C(F)(F)F)cc5[nH]4)c3)cc2)c1`, the growth inhibition was 93% (active) in assay [1] and 101% (active) in assay [4]. Besides, the inhibition in assay [2] is 25%; in assay [3], 3%. For the same molecule, the outcome in assay [5], in assay [6], in assay [7] and in assay [8] was inactive.
For the molecule `COc1cc(F)c2nccc([C@@H](O)CN3CC[C@H](NCc4ccc5c(n4)NC(=O)CS5)[C@H](F)C3)c2c1`, the growth inhibition in assay [1] was 80% (active); in assay [4], 87% (active). In addition, the inhibition in assay [2] is 32%; in assay [3] it was 5%. Further, the outcome in assay [5], in assay [6], in assay [7] and in assay [8] was inactive.
Regarding `Cc1cc(NN=Cc2ccccc2[N+](=O)[O-])c2cc(C(F)(F)F)ccc2n1`, the growth inhibition in assay [1] is 39%; in assay [4] it was 97% (active). The inhibition is -5% in assay [2] and 1% in assay [3]. The result in assay [5], in assay [6], in assay [7] and in assay [8] was inactive.
In the case of `Cc1cccc(OC(C)C(=O)Nc2cc(C(F)(F)F)ccc2N2CCOCC2)c1` (centres undefined), the growth inhibition in assay [1] is 98% (active); in assay [4], 100% (active). In addition, the inhibition was 2% in assay [2] and -3% in assay [3]. Further, the outcome in assay [5], in assay [6], in assay [7] and in assay [8] was inactive.
`CN1CCN(c2ccnc3ccc(NC(=O)Nc4cccc(C#N)c4)cc23)CC1`: the figures for the growth inhibition in assay [1] and in assay [4] were 96% (active) and 99% (active), respectively. The results for the inhibition in assay [2] and in assay [3] were 11% and -1%, respectively. The outcome in assay [5], in assay [6], in assay [7] and in assay [8] was inactive.

For the origin of these results see PubChem BioAssay.
